# In PubChem BioAssay (NCI):
# The panel holds about 79,000 compounds, 15% with a hit somewhere; the sample as a whole holds those more often. A number with no mark means an inactive call. Activity calls are given as the source filed them. No stated cut-off is given here; in the data, active means growth inhibition above about 70%; inactive means the rest.
# Tests used:
# [1] = NCI Yeast Anticancer Drug Screen. Data for the rad52 strain (AID 147);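 further: 0% = growth of vehicle-treated control cultures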; conditions: S. cerevisiae rad52 mutant growth inhibition, active compounds read high
# Outline: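 DNA repair-defective yeast; compound exposure; growth scored against vehicle controls.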
# [2] = NCI Yeast Anticancer Drug Screen. Data for the wt1 strain (AID 149);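 further: 0% = growth of vehicle-treated wt1 cultures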; conditions: S. cerevisiae wt1 strain (SPY 50644) growth inhibition, active compounds read high
# Outline: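 The wt1 strain was treated with compounds, and growth was compared with vehicle-treated cultures to give inhibition.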
# [3] = NCI Yeast Anticancer Drug Screen. Data for the rad50EPP+ strain (AID 151);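 further: 0% = growth of vehicle-treated control cultures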; conditions: S. cerevisiae rad50 mutant strain, active compounds read high
# Outline: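 rad50EPP+ yeast treated with test compounds. Readout: growth vs vehicle control.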
# [4] = NCI Yeast Anticancer Drug Screen. Data for the mgt1 strain (AID 153); conditions: S. cerevisiae mgt1 mutant growth inhibition, active compounds read high
# Outline: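 Growth inhibition relative to vehicle controls was scored for the mgt1 yeast strain after compound exposure.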
# [5] = NCI Yeast Anticancer Drug Screen. Data for the rad50 strain (AID 155);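 further: 0% = growth of vehicle-only cultures of the same strain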; conditions: S. cerevisiae rad50 strain growth inhibition, active compounds read high
# Outline: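 Cells are treated with compound, grown, and their growth is then scored against vehicle-only cultures of the same repair-deficient yeast strain.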
# [6] = NCI Yeast Anticancer Drug Screen. Data for the mec2-1 strain (AID 157); conditions: S. cerevisiae mec2-1 strain, active compounds read high
# Outline: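 Growth inhibition is read against vehicle-treated controls after compound exposure of the mec2-1 yeast strain, which is defective in DNA damage repair or cell cycle control.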
# [7] = NCI Yeast Anticancer Drug Screen. Data for the rad14 strain (AID 159);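 further: 0% = growth of vehicle-treated control cultures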; conditions: S. cerevisiae rad14 strain growth inhibition, active compounds read high
# Outline: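 Readout: yeast growth inhibition, referenced to vehicle-only cultures. Strain bears a defined alteration in DNA damage repair.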
# [8] = NCI Yeast Anticancer Drug Screen. Data for the sgs1 mgt1 strain (AID 161);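 further: 0% = growth of cultures given vehicle only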; conditions: S. cerevisiae sgs1 mgt1 strain, active compounds read high
# Outline: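 Yeast cells carrying a defined DNA-repair defect were exposed to test compounds. Growth inhibition was measured relative to vehicle-treated controls.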
# [9] = NCI Yeast Anticancer Drug Screen. Data for the CLN2oe strain (AID 163);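 further: 0% = growth of vehicle-only control cultures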; conditions: S. cerevisiae CLN2oe strain, active compounds read high
# Outline: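 Compound-treated yeast; growth vs vehicle ctrl = % inhibition. Genetically altered strain (cell-cycle control).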
# [10] = NCI Yeast Anticancer Drug Screen. Data for the cln2 rad14 strain (AID 165);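 further: 0% = growth equal to vehicle treated cultures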; conditions: S. cerevisiae cln2 rad14 strain, active compounds read high
# Outline: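 Growth inhibition, relative to vehicle-treated controls, is the read-out. The test organism is a yeast strain with defined genetic alterations, cln2 rad14.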
# [11] = NCI Yeast Anticancer Drug Screen. Data for the bub3 strain (AID 167); conditions: S. cerevisiae bub3 mutant strain, active compounds read high
# Outline: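 Part of a panel of yeast mutants defective in DNA damage repair or cell cycle regulation. Each strain is grown with compound, and inhibition is calculated relative to solvent-treated cultures.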
# [12] = NCI Yeast Anticancer Drug Screen. Data for the wt2 strain (AID 169);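 further: 0% = growth of vehicle-treated yeast cultures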; conditions: S. cerevisiae wt2 strain growth inhibition, active compounds read high
# Outline: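 Compound exposure of yeast; growth compared with vehicle controls; inhibition reported.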
# [13] = NCI Yeast Anticancer Drug Screen. Data for the mlh1 strain (AID 171);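 further: 0% = growth of vehicle-treated control cultures of the same strain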; conditions: S. cerevisiae mlh1 strain growth inhibition, active compounds read high
# Outline: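 Compounds are applied to a genetically altered yeast strain, and its growth is compared with that of vehicle-treated cultures to give percent inhibition.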
# [14] = NCI Yeast Anticancer Drug Screen. Data for the sgs1 strain (AID 173);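 further: 0% = growth of vehicle-only control cultures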; conditions: S. cerevisiae sgs1 mutant, active compounds read high
# Outline: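 Compounds applied to genetically altered yeast; growth compared with vehicle-treated cultures to give % inhibition.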
# [15] = NCI Yeast Anticancer Drug Screen. Data for the mlh1 rad18 strain (AID 175); conditions: S. cerevisiae mlh1 rad18 strain growth inhibition, active compounds read high
# Outline: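 Cells of a genetically altered yeast strain, deficient in DNA damage repair, were treated with compound. Their growth was then compared with that of vehicle-treated cultures to give inhibition.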
# [16] = NCI Yeast Anticancer Drug Screen. Data for the rad18 strain (AID 177); conditions: S. cerevisiae rad18 mutant growth inhibition, active compounds read high
# Outline: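 Compounds are applied to a repair-deficient yeast strain, and growth is compared with that of vehicle-treated cultures to give percent inhibition.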
# [17] = at 5.0 µM (retest, dose inferred, filed as 0.5)
# [18] = at 50.0 µM (retest, dose inferred, filed as 5.0)
smiles,measurement,setting,value
Cn1c2nc3ccccc3c-2nc2ccccc21,growth inhibition,[1]; at 1.2 µM,25%
same,growth inhibition,[1]; at 3.7 µM,88% (active)
same,growth inhibition,[1]; at 11.0 µM,97% (active)
same,growth inhibition,[1]; at 33.0 µM,98% (active)
same,growth inhibition,[1]; at 100.0 µM,98% (active)
same,growth inhibition,[2]; at 1.2 µM,6%
same,growth inhibition,[2]; at 3.7 µM,29%
same,growth inhibition,[2]; at 11.0 µM,79% (active)
same,growth inhibition,[2]; at 33.0 µM,96% (active)
same,growth inhibition,[2]; at 100.0 µM,97% (active)
same,growth inhibition,[3]; at 1.2 µM,52%
same,growth inhibition,[3]; at 3.7 µM,93% (active)
same,growth inhibition,[3]; at 11.0 µM,98% (active)
same,growth inhibition,[3]; at 33.0 µM,98% (active)
same,growth inhibition,[3]; at 100.0 µM,98% (active)
same,growth inhibition,[4]; at 1.2 µM,4%
same,growth inhibition,[4]; at 3.7 µM,29%
same,growth inhibition,[4]; at 11.0 µM,80% (active)
same,growth inhibition,[4]; at 33.0 µM,97% (active)
same,growth inhibition,[4]; at 100.0 µM,97% (active)
same,growth inhibition,[5]; at 1.2 µM,27%
same,growth inhibition,[5]; at 3.7 µM,81% (active)
same,growth inhibition,[5]; [17],75% (active)
same,growth inhibition,[5]; at 11.0 µM,95% (active)
same,growth inhibition,[5]; at 33.0 µM,97% (active)
same,growth inhibition,[5]; [18],97% (active)
same,growth inhibition,[5]; at 50.0 µM,98.6% (active)
same,growth inhibition,[5]; at 100.0 µM,96% (active)
same,growth inhibition,[6]; at 1.2 µM,10%
same,growth inhibition,[6]; at 3.7 µM,41%
same,growth inhibition,[6]; [17],33%
same,growth inhibition,[6]; at 11.0 µM,87% (active)
same,growth inhibition,[6]; at 33.0 µM,97% (active)
same,growth inhibition,[6]; [18],98% (active)
same,growth inhibition,[6]; at 50.0 µM,96% (active)
same,growth inhibition,[6]; at 100.0 µM,98% (active)
same,growth inhibition,[7]; at 1.2 µM,8%
same,growth inhibition,[7]; at 3.7 µM,31%
same,growth inhibition,[7]; at 11.0 µM,82% (active)
same,growth inhibition,[7]; at 33.0 µM,97% (active)
same,growth inhibition,[7]; at 100.0 µM,98% (active)
same,growth inhibition,[8]; [17],39%
same,growth inhibition,[8]; [18],95% (active)
same,growth inhibition,[8]; at 50.0 µM,97.9% (active)
same,growth inhibition,[9]; at 1.2 µM,19%
same,growth inhibition,[9]; at 3.7 µM,46%
same,growth inhibition,[9]; at 11.0 µM,91% (active)
same,growth inhibition,[9]; at 33.0 µM,97% (active)
same,growth inhibition,[9]; at 100.0 µM,97% (active)
same,growth inhibition,[10]; [17],32%
same,growth inhibition,[10]; [18],96% (active)
same,growth inhibition,[10]; at 50.0 µM,96.2% (active)
same,growth inhibition,[11]; at 1.2 µM,-5%
same,growth inhibition,[11]; at 3.7 µM,22%
same,growth inhibition,[11]; [17],16%
same,growth inhibition,[11]; at 11.0 µM,88% (active)
same,growth inhibition,[11]; at 33.0 µM,96% (active)
same,growth inhibition,[11]; [18],97% (active)
same,growth inhibition,[11]; at 50.0 µM,98.2% (active)
same,growth inhibition,[11]; at 100.0 µM,94% (active)
same,growth inhibition,[12]; at 1.2 µM,7%
same,growth inhibition,[12]; at 3.7 µM,33%
same,growth inhibition,[12]; at 11.0 µM,83% (active)
same,growth inhibition,[12]; at 33.0 µM,96% (active)
same,growth inhibition,[12]; at 100.0 µM,96% (active)
same,growth inhibition,[13]; at 1.2 µM,9%
same,growth inhibition,[13]; at 3.7 µM,46%
same,growth inhibition,[13]; at 11.0 µM,91% (active)
same,growth inhibition,[13]; at 33.0 µM,97% (active)
same,growth inhibition,[13]; at 100.0 µM,97% (active)
same,growth inhibition,[14]; at 1.2 µM,8%
same,growth inhibition,[14]; at 3.7 µM,42%
same,growth inhibition,[14]; at 11.0 µM,88% (active)
same,growth inhibition,[14]; at 33.0 µM,97% (active)
same,growth inhibition,[14]; at 100.0 µM,97% (active)
same,growth inhibition,[15]; [17],45%
same,growth inhibition,[15]; [18],98% (active)
same,growth inhibition,[15]; at 50.0 µM,98.1% (active)
same,growth inhibition,[16]; at 1.2 µM,8%
same,growth inhibition,[16]; at 3.7 µM,42%
same,growth inhibition,[16]; at 11.0 µM,90% (active)
same,growth inhibition,[16]; at 33.0 µM,97% (active)
same,growth inhibition,[16]; at 100.0 µM,93% (active)
CCC(C)(c1ccc(O)c(C)c1)c1ccc(O)c(C)c1,growth inhibition,[1]; at 1.2 µM,-36%
same,growth inhibition,[1]; at 3.7 µM,-19%
same,growth inhibition,[1]; at 11.0 µM,42%
same,growth inhibition,[1]; at 33.0 µM,98% (active)
same,growth inhibition,[1]; at 100.0 µM,98% (active)
same,growth inhibition,[2]; at 1.2 µM,-17%
same,growth inhibition,[2]; at 3.7 µM,-23%
same,growth inhibition,[2]; at 11.0 µM,29%
same,growth inhibition,[2]; at 33.0 µM,98% (active)
same,growth inhibition,[2]; at 100.0 µM,99% (active)
same,growth inhibition,[3]; at 1.2 µM,-31%
same,growth inhibition,[3]; at 3.7 µM,-38%
same,growth inhibition,[3]; at 11.0 µM,-43%
same,growth inhibition,[3]; at 33.0 µM,-41%
same,growth inhibition,[3]; at 100.0 µM,12%
same,growth inhibition,[4]; at 1.2 µM,-49%
same,growth inhibition,[4]; at 3.7 µM,-39%
same,growth inhibition,[4]; at 11.0 µM,14%
same,growth inhibition,[4]; at 33.0 µM,97% (active)
same,growth inhibition,[4]; at 100.0 µM,99% (active)
same,growth inhibition,[5]; at 1.2 µM,-30%
same,growth inhibition,[5]; at 3.7 µM,-28%
same,growth inhibition,[5]; [17],40%
same,growth inhibition,[5]; at 11.0 µM,52%
same,growth inhibition,[5]; at 33.0 µM,97% (active)
same,growth inhibition,[5]; [18],87% (active)
same,growth inhibition,[5]; at 50.0 µM,92% (active)
same,growth inhibition,[5]; at 100.0 µM,97% (active)
same,growth inhibition,[6]; at 1.2 µM,-66%
same,growth inhibition,[6]; at 3.7 µM,-45%
same,growth inhibition,[6]; [17],42%
same,growth inhibition,[6]; at 11.0 µM,43%
same,growth inhibition,[6]; at 33.0 µM,98% (active)
same,growth inhibition,[6]; [18],90% (active)
same,growth inhibition,[6]; at 50.0 µM,93.3% (active)
same,growth inhibition,[6]; at 100.0 µM,98% (active)
same,growth inhibition,[7]; at 1.2 µM,-38%
same,growth inhibition,[7]; at 3.7 µM,-43%
same,growth inhibition,[7]; at 11.0 µM,15%
same,growth inhibition,[7]; at 33.0 µM,98% (active)
same,growth inhibition,[7]; at 100.0 µM,98% (active)
same,growth inhibition,[8]; [17],-3%
same,growth inhibition,[8]; [18],98% (active)
same,growth inhibition,[8]; at 50.0 µM,93.8% (active)
same,growth inhibition,[10]; [17],81% (active)
same,growth inhibition,[10]; [18],100% (active)
same,growth inhibition,[10]; at 50.0 µM,92.7% (active)
same,growth inhibition,[11]; at 1.2 µM,-27%
same,growth inhibition,[11]; at 3.7 µM,-13%
same,growth inhibition,[11]; [17],13%
same,growth inhibition,[11]; at 11.0 µM,47%
same,growth inhibition,[11]; at 33.0 µM,97% (active)
same,growth inhibition,[11]; [18],99% (active)
same,growth inhibition,[11]; at 50.0 µM,92.2% (active)
same,growth inhibition,[11]; at 100.0 µM,98% (active)
same,growth inhibition,[12]; at 1.2 µM,-33%
same,growth inhibition,[12]; at 3.7 µM,-31%
same,growth inhibition,[12]; at 11.0 µM,45%
same,growth inhibition,[12]; at 33.0 µM,98% (active)
same,growth inhibition,[12]; at 100.0 µM,99% (active)
same,growth inhibition,[13]; at 1.2 µM,-45%
same,growth inhibition,[13]; at 3.7 µM,-43%
same,growth inhibition,[13]; at 11.0 µM,42%
same,growth inhibition,[13]; at 33.0 µM,91% (active)
same,growth inhibition,[13]; at 100.0 µM,98% (active)
same,growth inhibition,[14]; at 1.2 µM,-32%
same,growth inhibition,[14]; at 3.7 µM,-25%
same,growth inhibition,[14]; at 11.0 µM,39%
same,growth inhibition,[14]; at 33.0 µM,97% (active)
same,growth inhibition,[14]; at 100.0 µM,98% (active)
same,growth inhibition,[15]; [17],30%
same,growth inhibition,[15]; [18],91% (active)
same,growth inhibition,[15]; at 50.0 µM,92.2% (active)
same,growth inhibition,[16]; at 1.2 µM,-55%
same,growth inhibition,[16]; at 3.7 µM,-38%
same,growth inhibition,[16]; at 11.0 µM,30%
same,growth inhibition,[16]; at 33.0 µM,97% (active)
same,growth inhibition,[16]; at 100.0 µM,98% (active)
